{
  "source": "PubChem BioAssay (NCI)",
  "note": "The panel holds about 83,000 compounds, 20% with a hit somewhere; the sample as a whole holds those more often.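 A percent growth of 40 corresponds to 60% growth inhibition; 0 means no net growth; -100 means all cells died. Active threshold: below 10.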 Activity calls are given as the source filed them.",
  "data": [
    {"system": "HL-60(TB) leukemia", "assay": "NCI-60 one-dose screen, 48 h (100 = growth as untreated, 0 = no growth, -100 = all killed)", "settings": "10 µM unless noted", "values": [
      {"smiles": "NS(=O)(=O)c1ccc(Nc2cc(-c3ccccc3)nc(SCC(=O)c3ccccc3)n2)cc1", "growth": "106% (inactive)"},
      {"smiles": "CNC(=O)c1cc(Oc2ccc3nc(NC(=O)c4cccc(OC(F)(F)F)c4)sc3c2)ccn1", "growth": "67.5% (inactive)"},
      {"smiles": "CCN(CC)c1ccc(/C=N/NC(=O)c2ccc(NS(C)(=O)=O)cc2)c(O)c1", "growth": "0.843% (active)"},
      {"smiles": "CN(C)CCCOc1c2ccccc2nc2c1oc1ccc(Cl)cc12", "growth": "9.14% (active)"},
      {"smiles": "Oc1ccccc1/C=N/Nc1nc(N/N=C/c2ccccc2O)nc(N2CCOCC2)n1", "growth": "3.74% (active)"},
      {"smiles": "COc1cc(NC(=O)Nc2cccc(-c3cc(=O)c4c(OC)c(OC)c(OC)cc4o3)c2)cc(OC)c1OC", "growth": "45% (inactive)"},
      {"smiles": "CCC(C)[C@H]1OC(=O)[C@H](C(C)C)N(C)C(=O)[C@@H](C(C)C)OC(=O)[C@H](C(C)C)N(C)C(=O)[C@@H](C(C)CC)OC(=O)[C@H](C(C)C)N(C)C1=O", "note": "(stereo partly drawn)", "growth": "-47.7% (active)"},
      {"smiles": "O=C(NCCN1CCCC1)c1ccc(-c2nc3ccc4[nH]ncc4c3c3c2CCCC3)cc1", "growth": "-49.8% (active)"},
      {"smiles": "O=C(CN1CCN(c2cc(=O)n(-c3ccccc3)c3ccccc23)CC1)Nc1cccc(C(F)(F)F)c1", "growth": "28.6% (inactive)"},
      {"smiles": "N#Cc1cn(Cc2ccc(Cl)cc2Cl)c(C(=O)c2ccc(Br)cc2)c1N", "growth": "96.6% (inactive)"},
      {"smiles": "COc1cc(C(=O)C[n+]2ccc3ccccc3c2)cc(OC)c1OC", "growth": "92.7% (inactive)"},
      {"smiles": "COc1ccccc1/C=C/C(=O)c1nnn(-c2ccc(F)cc2)c1C", "growth": "31.9% (inactive)"},
      {"smiles": "CCNCCOc1ccc(/C(=C(/CC)c2ccc(Cl)cc2)c2ccc(OCCCN(C)C)cc2)cc1", "growth": "-61.5% (active)"}
    ]}
  ]
}
